# Measurements published in the supplement of paper PMC11732987, “Enantioselective OTUD7B fragment discovery through chemoproteomics screening and high-throughput optimisation” (Communications Chemistry, 2025).
# Values without a mark were called inactive.
# Columns and labels:
# Assay in all cases: log2 ratio of Biotin-Ahx-Ub-VS probe labelling (fragment/DMSO); higher = less target engagement (more negative = stronger competition), active = hit call of the paper (q ≤ 0.05, log2 ratio ≤ -1)
# Conditions in all cases: compound concentration: 200 uM; treatment time: 3 h
# USP9X = USP9X (UniProt Q93008)
# Summary of the method: (§1)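 Using Biotin-Ahx-Ub-VS at 0.5 µM final for 1 h, DUBs were labelled in HEK293T lysate (495 µg per sample) that had first been treated in triplicate with fragment at 200 µM or vehicle for 3 h. NeutrAvidin enrichment, LysC and trypsin digestion and diaPASEF LC-MS/MS followed. Spectronaut label-free quantities were global-median-normalised. Values are average log2 fragment/vehicle ratios by unpaired t-test, using proteins with ≥2 unique peptides.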
# UniProt O00487 = target: UniProt O00487
# Sequence of UniProt O00487 (O00487 whole entry): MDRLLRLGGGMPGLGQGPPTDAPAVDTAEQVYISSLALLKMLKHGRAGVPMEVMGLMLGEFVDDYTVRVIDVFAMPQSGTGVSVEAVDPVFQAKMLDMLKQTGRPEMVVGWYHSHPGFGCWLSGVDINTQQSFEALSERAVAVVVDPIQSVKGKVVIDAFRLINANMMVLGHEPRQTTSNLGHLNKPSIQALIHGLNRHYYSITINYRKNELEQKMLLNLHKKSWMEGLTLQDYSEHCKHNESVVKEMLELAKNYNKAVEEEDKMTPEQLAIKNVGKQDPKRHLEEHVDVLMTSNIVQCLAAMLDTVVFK
# Summary of the method: as §1
# UniProt O00507 = target: UniProt O00507
# Sequence of UniProt O00507 (O00507 whole entry): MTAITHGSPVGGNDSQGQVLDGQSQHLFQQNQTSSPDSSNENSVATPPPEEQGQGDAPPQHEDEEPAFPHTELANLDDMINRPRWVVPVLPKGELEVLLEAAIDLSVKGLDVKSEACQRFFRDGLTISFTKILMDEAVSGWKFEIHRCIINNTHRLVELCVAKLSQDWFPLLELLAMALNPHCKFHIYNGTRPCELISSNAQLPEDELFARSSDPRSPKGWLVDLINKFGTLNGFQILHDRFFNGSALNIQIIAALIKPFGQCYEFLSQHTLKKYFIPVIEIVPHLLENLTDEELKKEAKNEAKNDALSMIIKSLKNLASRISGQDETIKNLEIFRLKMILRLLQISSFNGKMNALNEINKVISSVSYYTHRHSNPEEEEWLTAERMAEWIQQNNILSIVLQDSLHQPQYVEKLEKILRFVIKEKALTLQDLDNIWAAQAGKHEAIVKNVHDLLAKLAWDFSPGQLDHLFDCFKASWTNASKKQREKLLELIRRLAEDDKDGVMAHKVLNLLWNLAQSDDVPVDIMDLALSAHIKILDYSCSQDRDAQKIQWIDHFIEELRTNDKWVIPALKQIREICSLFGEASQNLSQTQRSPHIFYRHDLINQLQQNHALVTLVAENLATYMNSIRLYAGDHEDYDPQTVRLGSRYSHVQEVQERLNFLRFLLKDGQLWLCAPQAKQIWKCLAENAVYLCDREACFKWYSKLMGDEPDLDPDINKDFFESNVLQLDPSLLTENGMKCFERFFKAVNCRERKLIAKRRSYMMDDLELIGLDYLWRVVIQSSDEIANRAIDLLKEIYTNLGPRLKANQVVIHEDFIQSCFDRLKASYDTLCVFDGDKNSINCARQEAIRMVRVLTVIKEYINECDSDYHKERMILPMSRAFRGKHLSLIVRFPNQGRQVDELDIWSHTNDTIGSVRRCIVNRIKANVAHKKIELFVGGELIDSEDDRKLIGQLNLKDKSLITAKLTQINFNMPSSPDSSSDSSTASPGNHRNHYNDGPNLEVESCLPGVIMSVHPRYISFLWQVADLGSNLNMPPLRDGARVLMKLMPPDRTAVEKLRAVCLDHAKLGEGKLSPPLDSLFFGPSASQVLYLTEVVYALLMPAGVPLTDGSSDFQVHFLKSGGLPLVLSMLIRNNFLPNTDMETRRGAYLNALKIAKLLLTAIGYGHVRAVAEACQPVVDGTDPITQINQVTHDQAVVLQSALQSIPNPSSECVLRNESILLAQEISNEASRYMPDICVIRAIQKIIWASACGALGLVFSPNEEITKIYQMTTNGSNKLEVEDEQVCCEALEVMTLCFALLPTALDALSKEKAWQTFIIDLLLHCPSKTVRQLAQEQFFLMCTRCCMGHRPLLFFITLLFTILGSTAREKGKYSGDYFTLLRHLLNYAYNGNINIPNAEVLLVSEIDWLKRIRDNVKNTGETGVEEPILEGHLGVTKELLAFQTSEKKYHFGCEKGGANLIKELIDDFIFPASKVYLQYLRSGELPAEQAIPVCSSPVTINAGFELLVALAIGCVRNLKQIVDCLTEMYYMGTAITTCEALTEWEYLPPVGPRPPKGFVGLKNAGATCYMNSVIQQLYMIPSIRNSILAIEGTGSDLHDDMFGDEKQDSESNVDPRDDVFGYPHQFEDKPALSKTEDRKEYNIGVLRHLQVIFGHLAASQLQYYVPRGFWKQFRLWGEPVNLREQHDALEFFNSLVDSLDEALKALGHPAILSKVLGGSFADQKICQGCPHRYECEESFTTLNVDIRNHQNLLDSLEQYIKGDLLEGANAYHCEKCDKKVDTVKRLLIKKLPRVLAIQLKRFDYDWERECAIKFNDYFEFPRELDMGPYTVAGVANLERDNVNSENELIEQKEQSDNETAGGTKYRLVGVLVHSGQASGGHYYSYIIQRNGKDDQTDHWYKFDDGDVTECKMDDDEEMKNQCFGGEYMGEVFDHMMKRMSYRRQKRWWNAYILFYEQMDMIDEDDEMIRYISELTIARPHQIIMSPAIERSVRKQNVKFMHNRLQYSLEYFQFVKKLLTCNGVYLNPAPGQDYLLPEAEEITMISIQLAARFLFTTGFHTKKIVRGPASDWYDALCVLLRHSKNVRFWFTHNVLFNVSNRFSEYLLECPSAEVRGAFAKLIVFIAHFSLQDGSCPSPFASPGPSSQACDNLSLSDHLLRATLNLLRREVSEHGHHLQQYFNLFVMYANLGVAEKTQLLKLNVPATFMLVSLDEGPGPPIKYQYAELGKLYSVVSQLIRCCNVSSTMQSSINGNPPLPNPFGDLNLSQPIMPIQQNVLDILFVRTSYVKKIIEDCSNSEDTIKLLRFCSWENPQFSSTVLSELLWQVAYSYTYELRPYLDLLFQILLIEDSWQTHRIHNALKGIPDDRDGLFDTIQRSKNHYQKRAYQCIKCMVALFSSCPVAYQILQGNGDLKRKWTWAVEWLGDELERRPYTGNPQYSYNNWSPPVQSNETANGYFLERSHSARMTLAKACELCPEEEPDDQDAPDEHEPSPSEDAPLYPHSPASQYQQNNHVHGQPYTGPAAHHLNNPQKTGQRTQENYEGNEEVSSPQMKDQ
# Summary of the method: as §1
# UniProt P51784 = target: UniProt P51784
# Sequence of UniProt P51784 (P51784 whole entry): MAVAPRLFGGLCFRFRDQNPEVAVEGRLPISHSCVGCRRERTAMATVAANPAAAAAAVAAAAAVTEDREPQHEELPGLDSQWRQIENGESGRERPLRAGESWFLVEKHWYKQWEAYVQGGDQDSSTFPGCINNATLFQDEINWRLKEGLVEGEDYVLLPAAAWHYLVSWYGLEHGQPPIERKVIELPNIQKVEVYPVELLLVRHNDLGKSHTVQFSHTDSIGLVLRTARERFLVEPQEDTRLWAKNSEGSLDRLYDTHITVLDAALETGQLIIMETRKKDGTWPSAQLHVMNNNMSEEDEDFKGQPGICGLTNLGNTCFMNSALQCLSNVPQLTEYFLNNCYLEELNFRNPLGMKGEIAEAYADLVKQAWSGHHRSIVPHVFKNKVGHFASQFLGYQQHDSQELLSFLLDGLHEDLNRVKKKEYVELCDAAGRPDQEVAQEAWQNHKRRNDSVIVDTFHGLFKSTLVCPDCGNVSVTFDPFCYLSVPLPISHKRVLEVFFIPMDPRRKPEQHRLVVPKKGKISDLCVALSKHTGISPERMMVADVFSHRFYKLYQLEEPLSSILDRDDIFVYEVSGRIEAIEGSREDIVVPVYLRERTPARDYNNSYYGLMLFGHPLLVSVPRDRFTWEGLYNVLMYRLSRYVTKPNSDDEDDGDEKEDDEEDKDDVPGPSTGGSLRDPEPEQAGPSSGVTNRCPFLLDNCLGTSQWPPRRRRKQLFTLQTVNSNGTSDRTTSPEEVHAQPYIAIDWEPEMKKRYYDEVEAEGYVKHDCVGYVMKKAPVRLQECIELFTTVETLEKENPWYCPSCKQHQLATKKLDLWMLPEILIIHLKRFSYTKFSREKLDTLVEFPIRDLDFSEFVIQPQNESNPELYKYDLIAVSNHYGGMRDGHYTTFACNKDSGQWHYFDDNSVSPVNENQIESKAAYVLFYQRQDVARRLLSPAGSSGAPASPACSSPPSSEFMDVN
# Summary of the method: as §1
# UniProt Q5T2D3 = target: T1, UniProt Q5T2D3
# T1 sequence (whole entry): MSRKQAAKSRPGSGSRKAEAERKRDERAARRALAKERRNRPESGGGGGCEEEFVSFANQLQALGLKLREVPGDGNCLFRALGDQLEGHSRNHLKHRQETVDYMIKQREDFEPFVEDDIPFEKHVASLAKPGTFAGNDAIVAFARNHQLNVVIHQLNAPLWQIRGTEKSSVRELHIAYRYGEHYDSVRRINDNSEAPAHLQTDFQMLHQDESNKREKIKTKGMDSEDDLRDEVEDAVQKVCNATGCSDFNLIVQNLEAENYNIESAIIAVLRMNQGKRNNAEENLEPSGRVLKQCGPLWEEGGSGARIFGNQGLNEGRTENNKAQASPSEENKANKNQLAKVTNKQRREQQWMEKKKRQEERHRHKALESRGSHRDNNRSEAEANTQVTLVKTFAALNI
# Summary of the method: as §1
# UniProt Q8TE49 = target: T2, UniProt Q8TE49
# T2 sequence (whole entry): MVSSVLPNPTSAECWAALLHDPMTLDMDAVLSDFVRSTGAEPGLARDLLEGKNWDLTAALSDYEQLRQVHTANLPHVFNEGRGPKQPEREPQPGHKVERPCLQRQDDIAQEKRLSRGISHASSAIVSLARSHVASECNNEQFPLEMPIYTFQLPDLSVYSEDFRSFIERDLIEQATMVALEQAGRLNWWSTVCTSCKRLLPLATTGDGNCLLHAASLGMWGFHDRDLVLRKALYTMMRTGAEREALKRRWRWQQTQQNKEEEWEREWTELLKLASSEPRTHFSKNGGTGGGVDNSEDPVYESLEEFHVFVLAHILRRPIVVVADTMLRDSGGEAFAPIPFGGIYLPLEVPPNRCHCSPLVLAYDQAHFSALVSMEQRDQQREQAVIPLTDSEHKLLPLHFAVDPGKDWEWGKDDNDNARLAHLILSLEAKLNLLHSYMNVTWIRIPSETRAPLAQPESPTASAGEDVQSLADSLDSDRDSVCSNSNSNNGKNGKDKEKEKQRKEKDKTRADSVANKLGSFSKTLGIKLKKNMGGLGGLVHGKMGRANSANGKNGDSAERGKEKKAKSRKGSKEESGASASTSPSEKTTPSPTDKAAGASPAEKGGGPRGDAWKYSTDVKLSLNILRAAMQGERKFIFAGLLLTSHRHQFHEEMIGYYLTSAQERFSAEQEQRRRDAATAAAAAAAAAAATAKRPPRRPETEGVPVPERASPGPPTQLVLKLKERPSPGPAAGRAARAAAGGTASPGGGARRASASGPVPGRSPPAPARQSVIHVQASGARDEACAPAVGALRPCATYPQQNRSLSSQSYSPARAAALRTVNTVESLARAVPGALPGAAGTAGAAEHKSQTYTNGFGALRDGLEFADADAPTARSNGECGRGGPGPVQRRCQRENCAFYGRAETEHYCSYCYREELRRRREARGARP
# Summary of the method: as §1
# UniProt Q9P2H5 = target: T3, UniProt Q9P2H5
# T3 sequence (whole entry): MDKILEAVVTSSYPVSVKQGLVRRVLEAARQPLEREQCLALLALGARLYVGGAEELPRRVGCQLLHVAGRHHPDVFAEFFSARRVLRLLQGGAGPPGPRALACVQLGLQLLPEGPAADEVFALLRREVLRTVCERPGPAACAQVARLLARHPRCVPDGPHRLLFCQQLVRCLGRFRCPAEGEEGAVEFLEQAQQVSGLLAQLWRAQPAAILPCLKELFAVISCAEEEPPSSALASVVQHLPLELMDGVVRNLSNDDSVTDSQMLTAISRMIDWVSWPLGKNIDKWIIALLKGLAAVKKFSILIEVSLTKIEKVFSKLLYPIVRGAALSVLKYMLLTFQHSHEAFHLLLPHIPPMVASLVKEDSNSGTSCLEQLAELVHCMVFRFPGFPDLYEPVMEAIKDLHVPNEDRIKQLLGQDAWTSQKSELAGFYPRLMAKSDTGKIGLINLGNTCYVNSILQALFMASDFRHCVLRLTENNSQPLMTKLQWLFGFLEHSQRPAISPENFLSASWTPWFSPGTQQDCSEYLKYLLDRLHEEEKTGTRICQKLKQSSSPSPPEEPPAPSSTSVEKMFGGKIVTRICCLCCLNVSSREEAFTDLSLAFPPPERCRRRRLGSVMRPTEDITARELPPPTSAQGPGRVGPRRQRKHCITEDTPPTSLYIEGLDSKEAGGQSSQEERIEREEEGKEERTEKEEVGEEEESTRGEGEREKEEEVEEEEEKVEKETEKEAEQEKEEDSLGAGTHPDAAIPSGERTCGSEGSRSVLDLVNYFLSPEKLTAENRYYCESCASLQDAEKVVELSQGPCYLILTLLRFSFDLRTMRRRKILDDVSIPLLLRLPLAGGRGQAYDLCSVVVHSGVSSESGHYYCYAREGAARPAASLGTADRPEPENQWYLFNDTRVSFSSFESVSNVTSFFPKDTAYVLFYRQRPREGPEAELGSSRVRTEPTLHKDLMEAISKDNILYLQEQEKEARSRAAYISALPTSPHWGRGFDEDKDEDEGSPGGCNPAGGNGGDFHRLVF
# Summary of the method: as §1
# UniProt Q9UGI0 = target: T4, UniProt Q9UGI0
# T4 sequence (whole entry): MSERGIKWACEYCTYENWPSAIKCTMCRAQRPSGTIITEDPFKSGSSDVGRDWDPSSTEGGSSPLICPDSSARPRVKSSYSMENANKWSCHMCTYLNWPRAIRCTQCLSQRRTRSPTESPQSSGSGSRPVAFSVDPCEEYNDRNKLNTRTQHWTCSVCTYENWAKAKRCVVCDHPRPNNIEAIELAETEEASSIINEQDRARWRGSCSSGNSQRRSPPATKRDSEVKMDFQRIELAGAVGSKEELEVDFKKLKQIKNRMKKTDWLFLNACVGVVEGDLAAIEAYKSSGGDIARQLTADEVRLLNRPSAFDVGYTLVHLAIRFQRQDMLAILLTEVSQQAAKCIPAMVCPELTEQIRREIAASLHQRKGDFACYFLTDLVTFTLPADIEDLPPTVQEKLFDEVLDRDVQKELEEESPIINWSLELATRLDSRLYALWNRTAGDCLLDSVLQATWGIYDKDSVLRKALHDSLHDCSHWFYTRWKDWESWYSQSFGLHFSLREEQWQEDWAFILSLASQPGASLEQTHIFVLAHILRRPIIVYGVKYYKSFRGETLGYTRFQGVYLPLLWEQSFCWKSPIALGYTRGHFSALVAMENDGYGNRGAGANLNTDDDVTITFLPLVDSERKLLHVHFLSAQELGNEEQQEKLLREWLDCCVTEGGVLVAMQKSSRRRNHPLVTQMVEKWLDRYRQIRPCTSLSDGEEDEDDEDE
# Summary of the method: as §1
# YOD1 = target: T5, YOD1 (UniProt Q5VVQ6)
# T5 sequence (whole entry): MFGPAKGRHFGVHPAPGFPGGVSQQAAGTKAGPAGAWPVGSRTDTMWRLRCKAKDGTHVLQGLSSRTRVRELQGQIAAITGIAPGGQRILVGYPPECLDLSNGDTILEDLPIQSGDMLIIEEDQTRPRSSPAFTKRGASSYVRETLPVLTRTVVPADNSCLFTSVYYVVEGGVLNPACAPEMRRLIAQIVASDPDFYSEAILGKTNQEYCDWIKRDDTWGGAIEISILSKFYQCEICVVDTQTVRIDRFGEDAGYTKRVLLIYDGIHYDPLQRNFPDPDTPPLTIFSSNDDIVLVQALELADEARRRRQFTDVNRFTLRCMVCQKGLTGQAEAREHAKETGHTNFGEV
# Summary of the method: as §1
smiles,measurement,setting,value
Cc1nc(-c2cccc(NC(=O)CCl)c2)cs1,log2 ratio of Biotin-Ahx-Ub-VS probe labelling,USP9X,-0.362
same,log2 ratio of Biotin-Ahx-Ub-VS probe labelling,UniProt O00487,-0.0542
same,log2 ratio of Biotin-Ahx-Ub-VS probe labelling,UniProt O00507,-0.692
same,log2 ratio of Biotin-Ahx-Ub-VS probe labelling,UniProt P51784,-0.269
same,log2 ratio of Biotin-Ahx-Ub-VS probe labelling,UniProt Q5T2D3,-0.317
same,log2 ratio of Biotin-Ahx-Ub-VS probe labelling,UniProt Q8TE49,-0.655
same,log2 ratio of Biotin-Ahx-Ub-VS probe labelling,UniProt Q9P2H5,-0.193
same,log2 ratio of Biotin-Ahx-Ub-VS probe labelling,UniProt Q9UGI0,-1.43 (active)
same,log2 ratio of Biotin-Ahx-Ub-VS probe labelling,YOD1,-0.369
